# Test results taken from PubChem BioAssay.
# Values joined by “and” are separate entries in the source; they are usually repeats but may differ in a detail not shown here. Identical values can stand only once. Active and inactive are the calls of the source. Unless noted, how the calls were made is not given here.
# Columns and labels:
# [1] = liver-stage malaria parasite growth inhibition, primary screen, cell-based, HepG2, luciferase luminescence, HepG2 viability (AID 624349; in the data active means parasite load remaining mostly below about 12%, no sharp cut-off; inactive means mostly above about 10%;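 further: 100% = mean of DMSO negative control wells on the same plate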); details: P. berghei liver stage in HepG2, luciferase luminescence, concentration not given here; parasite load remaining: stronger effect = lower value; viability: measured here: HepG2 viability without parasites
# [2] = Cy5 fluorescence interference with SSB-bound oligo, artefact control for HCV NS3 helicase inhibitor project, biochemical, NIH Clinical Collection, E. coli SSB (AID 743268)
# [3] = test system: Hepatitis C virus NS3 helicase; assay: HCV NS3 helicase inhibitors, primary screen, biochemical, fluorescence polarization, NIH Clinical Collection (AID 743270); details: NS3 helicase binding to Cy5-dT15 DNA, stronger effect = higher value, concentration not given here
# [4] = target: Single-stranded DNA-binding protein (Escherichia coli (strain K12)) (UniProt P0AGE0); assay: E. coli SSB displacement from DNA, counter-screen for HCV NS3 helicase inhibitor project, biochemical, fluorescence polarization, NIH Clinical Collection (AID 743271; in the data active means inhibition above about 28%); details: stronger effect = higher value, concentration not given here
# [5] = fluorescence interference in NS3h assay format, artefact control for HCV NS3 helicase inhibitor project, biochemical, NIH Clinical Collection (AID 743272); details: fluorescence interference counterscreen, stronger effect = lower value;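 further: HCV NS3 helicase with a Cy5 labelled single stranded DNA probe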
# [6] = stimulators of nuclear beta-catenin in C2C12, primary screen, imaging, WNT3A-conditioned medium, mouse C2C12, NPC library (AID 1117326; in the data active means nuclear beta-catenin stimulation mostly above about 4.2%, no sharp cut-off; inactive means mostly below about 10%); details: stronger effect = higher value
# [7] = stimulators of insulin release from INS-1E, primary screen, cell-based, 5 mM glucose, NPC library (AID 1117329;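 active means compound raises insulin release from rat beta cells at 5 mM glucose, no numeric limit stated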); details: rat INS-1E insulin secretion, at 10 µM, stronger effect = higher value
# [8] = growth inhibition of GSK3B-pretreated HCT116 cells – cell-based, CellTiter-Glo, 0.2 to 20 µM (AID 1117336;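 active means compounds lowering colon cancer cell viability after pretreatment blocking the GSK3B kinase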); details: HCT116 viability after GSK3B inhibitor, at 20 µM, stronger effect = higher value
# [9] = inhibition of endothelial tube formation, primary screen, imaging, VEGF stimulated, CD31 staining, tube area, NPC library (AID 1117340;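 active means compound that reduces growth-factor-driven endothelial tube area in a mixed cell culture, no cutoff stated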); details: VEGF-stimulated ADSC/ECFC co-culture, at 10 µM, stronger effect = higher value
# [10] = glucagon-like peptide 1 release enhancers, primary assay, NCI-H716 cell line, NPC library (AID 1117341;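 active means compound raises GLP1 secretion from the human gut endocrine cells, with no numeric limit stated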); details: NCI-H716 cells, at 10 µM, stronger effect = higher value
# [11] = HCT116 colon cancer cell growth inhibition, primary screen, CellTiter-Glo luminescence, NPC library (AID 1117342;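 active means compounds that lower survival of HCT116 colon cancer cells in the luminescence readout, no numeric limit stated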); details: at 20 µM (top of the series)
# [12] = CellTiter-Glo luminescent readout of SW480 viability loss, NPC library primary (AID 1117343;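 active means compounds that lower viability of the colon cancer cells in the luminescence readout, with no numeric limit stated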); details: CellTiter-Glo luminescence; at 20 µM (top of the series)
# [13] = decreased DLD-1 cellular survival, CellTiter-Glo luminescent readout, NPC compound collection, primary HTS (AID 1117346;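 active means compounds that lower survival of DLD-1 colon cancer cells in the luminescence readout, no cutoff given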); details: DLD-1 viability, CellTiter-Glo luminescence; at 20 µM (top of the series)
# [14] = target: 6-phosphogluconate dehydrogenase, decarboxylating (Homo sapiens) (UniProt P52209); assay: 6PGD enzyme inhibitors, primary screen, biochemical, human, recombinant enzyme, NADPH absorbance (AID 1159550;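 active means at least 20% inhibition of 6-phosphogluconate dehydrogenase activity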); details: recombinant 6PGD, NADPH absorbance 341 nm; at 10 µM; stronger effect = higher value
# 6-phosphogluconate dehydrogenase, decarboxylating (Homo sapiens), sequence (P52209 whole entry, looked up): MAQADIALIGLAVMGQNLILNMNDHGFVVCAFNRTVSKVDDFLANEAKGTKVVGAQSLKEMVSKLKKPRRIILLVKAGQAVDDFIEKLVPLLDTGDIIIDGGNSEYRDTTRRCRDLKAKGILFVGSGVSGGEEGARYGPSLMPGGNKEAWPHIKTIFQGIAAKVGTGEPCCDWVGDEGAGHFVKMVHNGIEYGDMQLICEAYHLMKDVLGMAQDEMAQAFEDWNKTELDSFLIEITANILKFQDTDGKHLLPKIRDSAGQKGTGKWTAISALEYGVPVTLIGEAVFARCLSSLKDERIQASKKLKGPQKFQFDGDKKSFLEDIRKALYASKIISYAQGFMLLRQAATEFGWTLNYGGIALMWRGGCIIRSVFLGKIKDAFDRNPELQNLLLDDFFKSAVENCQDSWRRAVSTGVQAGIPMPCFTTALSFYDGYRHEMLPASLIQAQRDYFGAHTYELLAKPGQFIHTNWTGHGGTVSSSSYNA
# [15] = sensitizers of A549 cells to miR-34 induction, primary screen, imaging, A549 dox-inducible miR-34, nuclei and caspase counts (AID 1347080;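 active means compounds whose cell count with miR-34 switched on is under 0.7 times the count with it off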); details: A549 miR-34 inducible, Hoechst nuclei count, 48 h
# [16] = survival rescue of mitochondrial mutant cells in low glucose, primary screen, MELAS cybrids, Rieske KO mouse fibroblasts, CellTiter-Glo (AID 1508586;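 active means mean z-score across replicates of 1.96 or higher in either the MELAS or the Rieske mutant cell line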;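 further: z relative to plate mean and SD of compound and empty wells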)
# [17] = target: NAD(+) hydrolase SARM1 (Homo sapiens) (UniProt Q6SZW1); assay: SARM1 TIR NADase inhibitors, cell lysate, NAD-Glo luminescence (AID 1508614;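 active means compound whose remaining NAD level is above about 45 nM, limit read from the data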); details: SAM-TIR HEK293T lysate NADase, at 1 µM, stronger effect = higher value
# NAD(+) hydrolase SARM1 (Homo sapiens), sequence (Q6SZW1 whole entry, looked up, the tested form may be a part): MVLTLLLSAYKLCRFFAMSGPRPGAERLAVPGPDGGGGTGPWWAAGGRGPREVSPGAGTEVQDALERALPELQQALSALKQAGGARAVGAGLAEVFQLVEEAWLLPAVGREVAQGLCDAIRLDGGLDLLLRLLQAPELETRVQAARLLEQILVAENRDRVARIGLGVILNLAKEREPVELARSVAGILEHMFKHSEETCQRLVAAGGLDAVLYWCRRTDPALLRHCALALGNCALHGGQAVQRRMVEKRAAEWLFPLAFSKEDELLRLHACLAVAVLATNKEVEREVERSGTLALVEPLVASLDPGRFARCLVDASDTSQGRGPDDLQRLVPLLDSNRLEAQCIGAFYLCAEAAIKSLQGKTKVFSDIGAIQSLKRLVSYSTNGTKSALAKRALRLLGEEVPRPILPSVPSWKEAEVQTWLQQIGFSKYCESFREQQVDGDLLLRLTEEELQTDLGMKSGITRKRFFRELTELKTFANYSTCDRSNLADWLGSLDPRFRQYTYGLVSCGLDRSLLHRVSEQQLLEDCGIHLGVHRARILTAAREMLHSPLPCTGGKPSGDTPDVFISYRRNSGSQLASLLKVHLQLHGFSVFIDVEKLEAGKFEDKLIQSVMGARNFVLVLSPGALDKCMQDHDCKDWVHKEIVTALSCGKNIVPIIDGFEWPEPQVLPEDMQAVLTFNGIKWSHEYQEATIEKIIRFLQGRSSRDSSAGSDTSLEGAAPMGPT
# [18] = target: Mitogen-activated protein kinase 7 (Homo sapiens) (UniProt Q13164); assay: ERK5 transactivation activators in reporter cells, primary screen, cell-based, HTS (AID 1508626;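 active means luciferase signal above three times the same-plate solvent-only control wells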;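 further: luciferase driven by Gal4-ERK5 fusion binding five Gal4 sites before minimal TATA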); details: HeLa Gal4-ERK5 transactivation, 18 h, at 5 µM, stronger effect = higher value
# Mitogen-activated protein kinase 7 (Homo sapiens), sequence (Q13164 whole entry, looked up, the tested form may be a part): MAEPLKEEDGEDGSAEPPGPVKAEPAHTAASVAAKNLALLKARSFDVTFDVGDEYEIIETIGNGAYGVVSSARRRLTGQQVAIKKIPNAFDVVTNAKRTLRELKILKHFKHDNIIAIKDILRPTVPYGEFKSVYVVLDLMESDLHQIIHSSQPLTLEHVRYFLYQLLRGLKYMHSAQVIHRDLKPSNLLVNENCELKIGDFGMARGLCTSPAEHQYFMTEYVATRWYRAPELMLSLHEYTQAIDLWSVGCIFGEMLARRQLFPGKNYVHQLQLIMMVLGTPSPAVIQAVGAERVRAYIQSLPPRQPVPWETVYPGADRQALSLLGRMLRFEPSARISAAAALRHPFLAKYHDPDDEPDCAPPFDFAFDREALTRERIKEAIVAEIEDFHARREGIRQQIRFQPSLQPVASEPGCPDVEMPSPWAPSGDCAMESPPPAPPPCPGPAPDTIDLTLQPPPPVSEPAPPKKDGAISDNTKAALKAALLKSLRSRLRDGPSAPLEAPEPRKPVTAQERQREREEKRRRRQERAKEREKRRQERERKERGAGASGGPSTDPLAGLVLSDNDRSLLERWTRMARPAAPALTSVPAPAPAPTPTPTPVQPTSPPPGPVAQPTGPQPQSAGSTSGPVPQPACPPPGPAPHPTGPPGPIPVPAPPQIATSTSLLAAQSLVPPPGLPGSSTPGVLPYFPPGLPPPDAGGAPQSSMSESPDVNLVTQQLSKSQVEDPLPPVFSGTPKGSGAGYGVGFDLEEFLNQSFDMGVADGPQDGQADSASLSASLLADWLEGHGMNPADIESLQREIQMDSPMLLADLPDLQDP
# F380Y = assay: modulators of BK channel variants, profiling panel, selectivity assay, cell-based, U2OS BacMam, thallium flux, beta subunits (AID 1259406;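 active means thallium flux through the channel raised or lowered by more than 3 SD from vehicle-only wells, actives on both sides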;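 further: initial slope of Thallos dye fluorescence rise after thallium is added; log ratio against the mean of 0.3% DMSO vehicle wells on the same plate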); details: at 30 µM
# [19] = differential killing of epithelial or mesenchymal cells, primary screen, imaging, PC-3E GFP, TEM4-18 mCherry, co-culture (AID 1345086;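 active means compounds killing one labelled cell type while sparing the other, by normalised counts and ratio limits, not self-fluorescent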;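 further: cells exposed to compound for 72 h before imaging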;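 on red/green cell ratio (normalised): normalised mesenchymal count divided by normalised epithelial count so high means epithelial killing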); details: imaging cell counts, at 1 µM
# [20] = stronger effect = lower value, cell number ratio, induced over uninduced
# [21] = measured here: relative caspase fold change +Dox/-Dox
# [22] = measured here: total cells with miR-34 induction, stronger effect = lower value
# [23] = measured here: total cells without miR-34 induction
# [24] = MELAS cybrid survival, CellTiter-Glo 48 h, stronger effect = higher value
# [25] = Rieske KO mouse fibroblast survival, CellTiter-Glo 72 h
compound,measurement,setting,value
CCOc1ccc2ccccc2c1C(=O)N[C@@H]1C(=O)N2[C@@H]1SC(C)(C)[C@@H]2C(=O)O,parasite load remaining,[1],85.4% (inactive) and 87.9% (inactive)
same,viability,[1],103% and 91.5%
same,fluorescence ratio,[2],1.06 (inactive)
same,inhibition,[3],-10.4% (inactive)
same,inhibition,[4],-6.58% (inactive)
same,fluorescence ratio,[5],0.98 (inactive)
same,nuclear beta-catenin stimulation,[6]; at 10 µM,-0.5% (inactive)
same,nuclear beta-catenin stimulation,"[6]; stimulation, at 2 µM",0.1%
same,insulin secretion stimulation,[7],0.3% (inactive)
same,viability decrease,[8],-12.1% (inactive)
same,tube area decrease,[9],-14.5% (inactive)
same,GLP1 secretion stimulation,[10],-2.2% (inactive)
same,inhibition of viability,[11],-10.6% (inactive)
same,viability decrease (inhibition),[12],39.8% (inactive)
same,viability decrease (inhibition),[13],-29.8% (inactive)
same,inhibition,[14],-5.14% (inactive)
same,fold change,[15]; [20],1.06 (inactive) and 0.86 (inactive)
same,fold change,[15]; [21],0.823 and 1.09
same,cell count,[15]; [22],9950 and 9060
same,cell count,[15]; [23],9360 and 10500
same,z-score,[16]; [24],0.661 (inactive)
same,z-score,[16]; [25],-0.47
same,remaining NAD,[17],10 nM (inactive)
same,luciferase signal,[18],76 AU (inactive)
same,log fold change Tl+ flux,F380Y,-0.0205 (inactive)
CC(C)C1CCC(C(=O)N[C@H](Cc2ccccc2)C(=O)O)CC1 (some centres undefined),parasite load remaining,[1],83.5% (inactive) and 55.1% (inactive)
same,viability,[1],68.8% and 167%
same,fluorescence ratio,[2],1.01 (inactive)
same,inhibition,[3],-0.4% (inactive)
same,inhibition,[4],2.98% (inactive)
same,fluorescence ratio,[5],0.74 (active)
same,nuclear beta-catenin stimulation,[6]; at 10 µM,-0.5% (inactive)
same,nuclear beta-catenin stimulation,"[6]; stimulation, at 2 µM",0.2%
same,insulin secretion stimulation,[7],49.4% (active)
same,viability decrease,[8],-22.6% (inactive)
same,tube area decrease,[9],-2.3% (inactive)
same,GLP1 secretion stimulation,[10],2.1% (inactive)
same,inhibition of viability,[11],-6.47% (inactive)
same,viability decrease (inhibition),[12],1% (inactive)
same,viability decrease (inhibition),[13],-23.8% (inactive)
same,inhibition,[14],0.904% (inactive)
same,fold change,[15]; [20],0.871 (inactive)
same,fold change,[15]; [21],1.37
same,cell count,[15]; [22],8810
same,cell count,[15]; [23],10100
same,z-score,[16]; [24],-0.215 (inactive) and -1.18 (inactive)
same,z-score,[16]; [25],-0.618 and -0.816
same,remaining NAD,[17],10 nM (inactive)
same,luciferase signal,[18],80 AU (inactive)
same,log fold change Tl+ flux,F380Y,-0.00809 (inactive)
CC1=C(C(=O)O)N2C(=O)[C@@H](NC(=O)[C@H](N)c3ccccc3)[C@H]2SC1,parasite load remaining,[1],125% (inactive) and 69.1% (inactive) and 137% (inactive)
same,viability,[1],119% and 79.9% and 115%
same,fluorescence ratio,[2],1.01 (inactive)
same,inhibition,[3],8.32% (inactive)
same,inhibition,[4],8.37% (inactive)
same,fluorescence ratio,[5],0.97 (inactive)
same,nuclear beta-catenin stimulation,[6]; at 10 µM,3.8% (inactive)
same,nuclear beta-catenin stimulation,"[6]; stimulation, at 2 µM",0.2%
same,insulin secretion stimulation,[7],-0.9% (inactive)
same,viability decrease,[8],7.2% (inactive)
same,tube area decrease,[9],-2.6% (inactive)
same,GLP1 secretion stimulation,[10],22.8% (active)
same,inhibition of viability,[11],24.3% (inactive)
same,viability decrease (inhibition),[12],44.6% (inactive)
same,viability decrease (inhibition),[13],11.8% (inactive)
same,inhibition,[14],8.67% (inactive)
same,fold change,[15]; [20],0.846 (inactive)
same,fold change,[15]; [21],1.36
same,cell count,[15]; [22],9200
same,cell count,[15]; [23],10900
same,remaining NAD,[17],10 nM (inactive)
same,luciferase signal,[18],40 AU (inactive)
same,log fold change Tl+ flux,F380Y,-0.036 (inactive)
CCCCCCCCCCC[C@@H](C[C@@H]1OC(=O)[C@H]1CCCCCC)OC(=O)[C@H](CC(C)C)NC=O,parasite load remaining,[1],74.9% (inactive)
same,viability,[1],74.1%
same,fluorescence ratio,[2],1.04 (inactive)
same,inhibition,[3],-7.52% (inactive)
same,inhibition,[4],-0.1% (inactive)
same,fluorescence ratio,[5],0.95 (inactive)
same,nuclear beta-catenin stimulation,[6]; at 10 µM,2.8% (inactive)
same,nuclear beta-catenin stimulation,"[6]; stimulation, at 2 µM",4.5%
same,insulin secretion stimulation,[7],-1.7% (inactive)
same,viability decrease,[8],42.4% (inactive)
same,tube area decrease,[9],102% (active)
same,GLP1 secretion stimulation,[10],0.9% (inactive)
same,inhibition of viability,[11],32.5% (inactive)
same,viability decrease (inhibition),[12],107% (active)
same,viability decrease (inhibition),[13],79.1% (active)
same,inhibition,[14],-8.26% (inactive)
same,fold change,[15]; [20],0.867 (inactive)
same,fold change,[15]; [21],2.26
same,cell count,[15]; [22],7850
same,cell count,[15]; [23],9060
same,remaining NAD,[17],10 nM (inactive)
same,luciferase signal,[18],48 AU (inactive)
same,log fold change Tl+ flux,F380Y,0.0597 (inactive)
OCCN1C[C@H](O)[C@@H](O)[C@H](O)[C@H]1CO,parasite load remaining,[1],103% (inactive)
same,viability,[1],80%
same,fluorescence ratio,[2],1.05 (inactive)
same,inhibition,[3],-1.98% (inactive)
same,inhibition,[4],-4.72% (inactive)
same,fluorescence ratio,[5],0.93 (inactive)
same,nuclear beta-catenin stimulation,[6]; at 10 µM,-2.3% (inactive)
same,nuclear beta-catenin stimulation,"[6]; stimulation, at 2 µM",-1%
same,insulin secretion stimulation,[7],5.4% (inactive)
same,viability decrease,[8],-1.6% (inactive)
same,tube area decrease,[9],0.1% (inactive)
same,GLP1 secretion stimulation,[10],-1.4% (inactive)
same,inhibition of viability,[11],0.6% (inactive)
same,viability decrease (inhibition),[12],-1.7% (inactive)
same,viability decrease (inhibition),[13],0.1% (inactive)
same,inhibition,[14],6.33% (inactive)
same,z-score,[16]; [24],0.074 (inactive)
same,z-score,[16]; [25],0.78
same,remaining NAD,[17],10 nM (inactive)
same,luciferase signal,[18],80 AU (inactive)
same,log fold change Tl+ flux,F380Y,-0.0502 (inactive)
c1ccc2c(CC3=NCCN3)cccc2c1,fluorescence ratio,[2],1.03 (inactive)
same,inhibition,[3],-3.18% (inactive)
same,inhibition,[4],-2.76% (inactive)
same,fluorescence ratio,[5],1.02 (inactive)
same,nuclear beta-catenin stimulation,[6]; at 10 µM,0.4% (inactive)
same,nuclear beta-catenin stimulation,"[6]; stimulation, at 2 µM",1.1%
same,insulin secretion stimulation,[7],-1.7% (inactive)
same,viability decrease,[8],-2.25% (inactive)
same,tube area decrease,[9],20.2% (inactive)
same,GLP1 secretion stimulation,[10],2.8% (inactive)
same,inhibition of viability,[11],-0.7% (inactive)
same,viability decrease (inhibition),[12],19.7% (inactive)
same,viability decrease (inhibition),[13],8% (inactive)
same,inhibition,[14],-9.35% (inactive)
same,red/green cell ratio (normalised),"[19]; actives lie on both sides, counts scaled to control wells, 1 = unselective",0.84 (inactive)
same,normalised cell number,[19]; measured here: epithelial PC-3E GFP cell survival,1.03
same,normalised cell number,[19]; measured here: mesenchymal TEM4-18 mCherry cell survival,0.86
same,z-score,[16]; [24],-0.272 (inactive) and 0.214 (inactive) and 0.142 (inactive)
same,z-score,[16]; [25],-0.0845 and -0.183 and -0.115
same,remaining NAD,[17],10 nM (inactive)
same,luciferase signal,[18],44 AU (inactive)
same,log fold change Tl+ flux,F380Y,-0.0182 (inactive)
